Consider 29 compounds from PubChem BioAssay (NCATS).

Structures are written as SMILES. Inconclusive results are not listed. Calls of active or inactive are those of the source. Unless noted, calls follow the shape of the dose curve; as a rule, active = well fitted curve in the direction sought with a large enough effect; inconclusive = small, poorly fitted or top-dose-only effect, or another doubt; inactive = no such curve, though single readings can be large; an effect the other way counts as inactive or inconclusive.

For assay [1], the target named is Thyrotropin receptor (Homo sapiens) (UniProt P16473). The assay is described as follows: qHTS Assay for Antagonists of the Thyroid Stimulating Hormone Receptor (AID 488980). Also: series mostly up to about 58 µM; 0% is about no effect. In short, it runs like this:
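Cells expressing human TSHR (HEK293) are dispensed in HBSS/HEPES containing 70 uM RO 20-1724, compound is added, then TSH at EC80 (4 nM final). Antibody in lysis buffer follows, 30 minutes at room temperature before HTRF detection.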

In assay [2] the target is D(1A) dopamine receptor (Homo sapiens) (UniProt P21728). As to the kind of experiment: HTS Assay for Allosteric Agonists of the Human D1 Dopamine Receptor: Primary Screen for Agonists (AID 488981). Also: 0% is about no effect. The essentials:
(§1)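 Tetracycline-induced HEK293 T-REx cells force-coupled to calcium signalling were incubated overnight at 30 C and dye-loaded at room temperature. Calcium flux over 180 s after compound addition flagged agonists; a further 180 s read after EC20 dopamine flagged potentiators.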

Assay [3] has the same target. As to the kind of experiment: HTS Assay for Allosteric Agonists of the Human D1 Dopamine Receptor: Primary Screen for Potentiators (AID 488982). Also: 0% is about no effect. In short, it runs like this: as §1
For assay [4] the target is unchanged. As to the kind of experiment: HTS Assay for Allosteric Agonists of the Human D1 Dopamine Receptor: Primary Screen for Antagonists (AID 488983).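 Also: calcium flux response to an EC80 dopamine challenge measured with no-wash dye; nearly all actives have a fitted effect of over 65% in size.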 Also: potency is read from the fitted curve at half-maximal effect. The essentials: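 Tetracycline-induced HEK293 T-REx D1 line, force-coupled to calcium flux, read with no-wash calcium dye. Compound added after 10 s baseline, read 180 s for agonism, then EC80 dopamine added and read a further 180 s.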

Assay [5] in a line: Validation screen for small molecules that induce genotoxicity in human embryonic kidney (HEK293T) cells expressing luciferase-tagged ELG1 (AID 493106). Also: potency is read from the fitted curve at half-maximal effect. In short, it runs like this:
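HEK293T cells expressing luciferase-tagged ELG1, 2,000 cells/well, exposed to compound 16 hr at 37 °C, 5% CO2. Luciferase read after ONE-Glo, 30 min at room temperature; increased signal indicates genetic stress.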

In assay [6] the target is ATPase family AAA domain-containing protein 5 (Homo sapiens) (UniProt Q96QE3). The assay is described as follows: Validation screen for small molecules that inhibit ELG1-dependent DNA repair in human embryonic kidney (HEK293T) cells expressing luciferase-tagged ELG1 (AID 493107). Also: nearly all actives have a fitted effect of over 70% in size. Also: potency is read from the fitted curve at half-maximal effect. In short, it runs like this:
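HEK293T cells expressing luciferase-tagged ELG1, 2,000 per well, treated with 5-fluorouridine plus compound for 16 h at 37 C. ONE-Glo luminescence after 30 min at room temperature reports ELG1 reporter level.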

A short description of assay [7]: Nrf2 qHTS screen for inhibitors: Validation (AID 493153; active = well fitted inhibition curve with a large enough effect in the main read-out, with a control signal flat, not every such curve was filed as active). The note with it: Potency: luciferase luminescence; viability change: measured here: cytotoxicity max response. The essentials: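 A549 cells carrying ARE-firefly luciferase reporter, 5000 cells/well in 5% FBS OPTI-MEM, treated with compound over a concentration series for 18-24 h at 37 C. Luciferase luminescence gave Nrf2 activity; CellTiter-Fluor fluorescence gave viability.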
For orientation: qHTS replaces the single test concentration by a dilution series.

Assay [8] addresses Thyrotropin-releasing hormone receptor (Homo sapiens) (UniProt P34981). The assay is described as follows: qHTS for Small Molecule Agonists and Allosteric Enhancers of Human TRH Receptor: Validation Screen for Agonists (AID 493127;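 active = calcium activation more than 3 SD above the typical response in the agonist read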; also: 0% is about no effect). The note with it: TRH receptor agonist cell assay; at 2 µM; stronger effect = higher value. In short, it runs like this: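 TRHR cells loaded with fluo-8 calcium dye; FDSS kinetic fluorescence (Ex 480/Em 530) read at 1 s/cycle after 23 nL compound addition. Agonist-mode calcium response recorded before the 10 nM TRH (EC20) addition.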

Chain of ATPase family AAA domain-containing protein 5 (Homo sapiens) (Q96QE3 whole entry, looked up, the tested form may be a part): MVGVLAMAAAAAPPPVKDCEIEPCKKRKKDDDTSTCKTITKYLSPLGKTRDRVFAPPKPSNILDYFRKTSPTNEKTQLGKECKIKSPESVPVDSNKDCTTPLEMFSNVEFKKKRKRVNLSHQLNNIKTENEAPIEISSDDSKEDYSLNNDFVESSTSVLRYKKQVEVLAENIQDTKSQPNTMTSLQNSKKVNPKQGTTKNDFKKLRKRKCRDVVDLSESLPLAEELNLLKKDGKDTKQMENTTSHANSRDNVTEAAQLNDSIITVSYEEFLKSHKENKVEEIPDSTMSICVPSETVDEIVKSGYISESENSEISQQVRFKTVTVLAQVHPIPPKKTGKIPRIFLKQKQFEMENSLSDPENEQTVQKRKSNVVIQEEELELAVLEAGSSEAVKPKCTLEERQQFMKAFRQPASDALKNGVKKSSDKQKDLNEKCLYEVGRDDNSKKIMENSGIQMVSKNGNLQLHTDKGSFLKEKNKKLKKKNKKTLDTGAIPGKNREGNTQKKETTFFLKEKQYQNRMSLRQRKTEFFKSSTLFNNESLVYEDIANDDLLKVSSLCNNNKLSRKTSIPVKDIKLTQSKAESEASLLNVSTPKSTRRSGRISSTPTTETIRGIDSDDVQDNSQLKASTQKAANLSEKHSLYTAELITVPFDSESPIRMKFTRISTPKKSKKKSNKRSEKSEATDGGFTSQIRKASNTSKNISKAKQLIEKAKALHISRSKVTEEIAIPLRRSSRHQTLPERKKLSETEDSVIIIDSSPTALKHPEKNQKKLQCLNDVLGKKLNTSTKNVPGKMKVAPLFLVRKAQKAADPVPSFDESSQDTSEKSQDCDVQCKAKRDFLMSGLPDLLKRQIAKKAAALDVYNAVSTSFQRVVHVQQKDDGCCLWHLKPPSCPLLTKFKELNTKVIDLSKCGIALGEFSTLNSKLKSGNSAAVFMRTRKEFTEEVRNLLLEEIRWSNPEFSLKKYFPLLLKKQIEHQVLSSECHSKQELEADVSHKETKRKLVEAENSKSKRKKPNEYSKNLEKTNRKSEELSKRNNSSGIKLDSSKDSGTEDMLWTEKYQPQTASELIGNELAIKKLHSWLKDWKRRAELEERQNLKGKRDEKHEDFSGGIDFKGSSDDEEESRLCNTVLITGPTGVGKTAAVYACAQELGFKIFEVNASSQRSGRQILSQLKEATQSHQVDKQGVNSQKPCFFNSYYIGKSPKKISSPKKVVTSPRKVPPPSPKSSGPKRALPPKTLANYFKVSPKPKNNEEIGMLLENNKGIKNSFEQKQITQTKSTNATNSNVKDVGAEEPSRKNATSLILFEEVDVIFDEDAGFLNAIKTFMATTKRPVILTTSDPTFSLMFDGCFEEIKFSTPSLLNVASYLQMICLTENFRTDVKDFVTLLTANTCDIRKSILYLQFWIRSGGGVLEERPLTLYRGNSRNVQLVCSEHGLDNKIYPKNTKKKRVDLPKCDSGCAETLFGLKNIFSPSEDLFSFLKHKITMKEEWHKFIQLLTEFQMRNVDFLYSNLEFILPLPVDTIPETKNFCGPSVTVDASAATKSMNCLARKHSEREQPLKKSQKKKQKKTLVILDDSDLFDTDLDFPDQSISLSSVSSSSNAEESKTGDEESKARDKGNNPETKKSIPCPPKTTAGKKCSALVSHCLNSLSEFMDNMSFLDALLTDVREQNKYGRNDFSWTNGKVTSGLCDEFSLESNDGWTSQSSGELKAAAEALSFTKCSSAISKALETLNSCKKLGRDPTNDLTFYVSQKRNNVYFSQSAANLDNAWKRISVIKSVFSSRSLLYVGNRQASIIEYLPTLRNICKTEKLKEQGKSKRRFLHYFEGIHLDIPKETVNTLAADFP
Chain of Thyrotropin-releasing hormone receptor (Homo sapiens) (P34981 whole entry, looked up): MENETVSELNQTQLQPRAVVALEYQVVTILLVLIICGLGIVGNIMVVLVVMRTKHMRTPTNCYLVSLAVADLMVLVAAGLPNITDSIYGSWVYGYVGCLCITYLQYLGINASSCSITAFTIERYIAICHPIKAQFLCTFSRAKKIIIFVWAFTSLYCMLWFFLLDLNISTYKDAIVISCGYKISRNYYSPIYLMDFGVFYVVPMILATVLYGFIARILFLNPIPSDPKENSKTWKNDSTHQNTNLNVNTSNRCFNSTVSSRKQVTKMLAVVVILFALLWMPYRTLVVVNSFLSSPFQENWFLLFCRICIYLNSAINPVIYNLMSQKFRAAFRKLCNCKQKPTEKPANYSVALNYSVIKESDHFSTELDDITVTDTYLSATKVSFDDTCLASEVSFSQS
Chain of D(1A) dopamine receptor (Homo sapiens) (P21728 whole entry, looked up): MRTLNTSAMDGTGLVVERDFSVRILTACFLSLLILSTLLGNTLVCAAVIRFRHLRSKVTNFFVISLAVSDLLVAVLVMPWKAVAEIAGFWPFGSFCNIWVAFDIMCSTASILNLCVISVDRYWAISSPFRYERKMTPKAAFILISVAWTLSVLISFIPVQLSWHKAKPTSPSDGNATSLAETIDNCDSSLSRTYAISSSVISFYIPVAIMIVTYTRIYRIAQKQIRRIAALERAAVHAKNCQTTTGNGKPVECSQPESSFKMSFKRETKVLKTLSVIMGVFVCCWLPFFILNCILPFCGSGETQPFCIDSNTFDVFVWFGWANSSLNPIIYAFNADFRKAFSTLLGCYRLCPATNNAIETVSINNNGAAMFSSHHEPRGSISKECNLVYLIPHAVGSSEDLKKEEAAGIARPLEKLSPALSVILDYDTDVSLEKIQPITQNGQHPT
Chain of Thyrotropin receptor (Homo sapiens) (P16473 whole entry, looked up): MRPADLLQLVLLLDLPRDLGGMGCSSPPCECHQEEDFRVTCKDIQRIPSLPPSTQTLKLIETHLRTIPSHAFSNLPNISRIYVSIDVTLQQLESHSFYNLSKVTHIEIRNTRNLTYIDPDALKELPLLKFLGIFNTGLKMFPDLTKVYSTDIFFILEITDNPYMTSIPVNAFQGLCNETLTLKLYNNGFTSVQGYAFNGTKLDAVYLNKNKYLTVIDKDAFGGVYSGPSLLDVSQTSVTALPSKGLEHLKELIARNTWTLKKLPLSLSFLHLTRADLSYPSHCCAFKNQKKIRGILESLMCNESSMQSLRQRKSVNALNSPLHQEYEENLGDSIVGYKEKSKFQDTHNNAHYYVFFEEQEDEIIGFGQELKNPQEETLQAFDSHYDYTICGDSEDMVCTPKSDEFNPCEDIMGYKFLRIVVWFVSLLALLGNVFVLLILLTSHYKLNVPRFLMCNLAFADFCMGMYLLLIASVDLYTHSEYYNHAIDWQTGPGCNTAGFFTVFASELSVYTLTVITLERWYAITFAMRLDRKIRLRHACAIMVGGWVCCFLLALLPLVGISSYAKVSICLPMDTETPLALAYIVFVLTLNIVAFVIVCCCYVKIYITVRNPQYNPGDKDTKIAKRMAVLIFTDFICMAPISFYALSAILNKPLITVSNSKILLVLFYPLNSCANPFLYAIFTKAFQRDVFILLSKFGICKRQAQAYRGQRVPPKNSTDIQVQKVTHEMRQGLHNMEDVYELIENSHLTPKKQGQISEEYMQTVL

For `Cn1c(=O)[nH]c2ncn(C)c2c1=O`, in assay [1], the compound was called inactive. The Potency entry in assay [2], in assay [3], in assay [4], in assay [5], in assay [6] and in assay [7] was “inactive” in each case. In addition, the viability change in assay [7] stood at 1.53%.

For the compound `Cn1ccnc1`, in assay [1], the outcome was inactive. Further, the Potency entry in assay [2], in assay [3], in assay [4], in assay [5], in assay [6] and in assay [7] was “inactive” each time. In addition, the viability change in assay [7] was found to be 2.46%.

As to `O=C(O)C1=CC(=C(c2ccc(O)c(C(=O)O)c2)c2ccc(O)c(C(=O)O)c2)C=CC1=O`, the result in assay [1] was inactive. In addition, the Potency result in assay [2], in assay [3], in assay [4], in assay [5] and in assay [7] was “inactive” throughout. The activation in assay [8] is 1% (inactive). In assay [7], the viability change is -5.86%.

As for `N[C@@H](CCCC(=O)O)C(=O)O`, the compound was classed as inactive in assay [1]. In addition, the Potency result in assay [2], in assay [3], in assay [4], in assay [5], in assay [6] and in assay [7] was “inactive” throughout. For the same compound, the viability change in assay [7] was determined as 7.86%.

On to `O=C(O)/C(=C/c1c(C(=O)O)[nH]c2cc(Cl)cc(Cl)c12)c1ccccc1`, for which the call in assay [1] was inactive. The Potency result in assay [2], in assay [3], in assay [4], in assay [5], in assay [6] and in assay [7] was “inactive” in each case. Besides, the viability change in assay [7] is 4.57%.

Turning to `CN(C)C(=O)/N=N/C(=O)N(C)C`, the call in assay [1] was inactive. The Potency result in assay [2], in assay [3], in assay [4], in assay [5], in assay [6] and in assay [7] was “inactive” throughout. Besides, the activation in assay [8] was 0.75% (inactive). The viability change in assay [7] is 1.53%.

For the compound `CC1C(=O)N(C)C(=O)c2nc[nH]c21` (stereo not given), in assay [1], the outcome was inactive. Further, the Potency entry in assay [2], in assay [3], in assay [4], in assay [5], in assay [6] and in assay [7] was “inactive” each time. Moreover, the activation in assay [8] is 1.25% (inactive). In addition, the viability change in assay [7] was -0.209%.

For the compound `N[C@@H](Cc1c[nH]c2ccccc12)C(=O)O`, the outcome in assay [1] was inactive. Also, the Potency entry in assay [2], in assay [3], in assay [4], in assay [5], in assay [6] and in assay [7] was “inactive” each time. Also, the activation in assay [8] was -0.125% (inactive). Further, the viability change in assay [7] is -4.03%.

In the case of `CCCC(=O)NCCc1c2n(c3ccc(OC)cc13)CCCc1ccccc1-2`, the call in assay [1] was inactive. Further, the Potency entry in assay [2], in assay [3], in assay [4] and in assay [5] was “inactive” in each case. The activation in assay [8] was -9.25% (inactive).

As to `N=S(=O)(O)Cc1noc2ccccc12`, the compound was classed as inactive in assay [1]. The Potency entry in assay [2], in assay [3], in assay [4], in assay [5], in assay [6] and in assay [7] was “inactive” each time. For the same compound, in assay [7], the viability change is 0.163%.

Consider `COc1ccc(NC(=O)c2ccc(-c3ccc(-c4noc(C)n4)cc3C)cc2)cc1N1CCN(C)CC1`, for which the compound was called inactive in assay [1]. Further, the Potency entry in assay [2], in assay [3], in assay [5] and in assay [7] was “inactive” each time. The Potency in assay [4] was 20 µM (active); in assay [6] it was 20.6 µM (active). The activation in assay [8] is 2.25% (inactive). Moreover, the viability change in assay [7] was -8.26%.

In the case of `O=C(O)Cc1c[nH]c2ccc(O)cc12`, in assay [1], the call was inactive. The Potency result in assay [2], in assay [3], in assay [4], in assay [5], in assay [6] and in assay [7] was “inactive” in each case. In addition, in assay [7], the viability change was determined as 0.136%.

`NC1(C(=O)O)CCc2cc(C(=O)O)ccc21` (stereo not given): the compound was classed as inactive in assay [1]. Further, the Potency entry in assay [2], in assay [3], in assay [4], in assay [5], in assay [6] and in assay [7] was “inactive” throughout. Besides, the viability change in assay [7] is -0.824%.

Regarding `CC(N)(Cc1ccc(O)cc1)C(=O)O` (stereo not given), the call in assay [1] was inactive. The Potency entry in assay [2], in assay [3], in assay [4], in assay [5], in assay [6] and in assay [7] was “inactive” in each case. Further, the viability change in assay [7] was 11.6%.

For the compound `O=C(O)c1cc(=O)cc(C(=O)O)[nH]1`, the compound was called inactive in assay [1]. Moreover, the Potency result in assay [2], in assay [3], in assay [4], in assay [5], in assay [6] and in assay [7] was “inactive” throughout. For the same compound, in assay [8], the activation is 0.75% (inactive). Moreover, the viability change in assay [7] is -5.74%.

`O=[N+]([O-])c1cccc2cn[nH]c12`: in assay [1], the compound was classed as inactive. The Potency result in assay [2], in assay [3], in assay [4], in assay [5], in assay [6] and in assay [7] was “inactive” throughout. In addition, the activation in assay [8] was 0.5% (inactive). Further, the viability change in assay [7] is -18.2%.

As to `N=C(N)SCCc1cnc[nH]1`, the result in assay [1] was inactive. Also, the Potency result in assay [2], in assay [3], in assay [4], in assay [5] and in assay [7] was “inactive” each time. Also, the activation in assay [8] was -0.375% (inactive). In addition, the viability change in assay [7] is -8.6%.

For `O=C(O)c1cc2cc(F)ccc2[nH]1`, in assay [1], the outcome was inactive. Further, the Potency result in assay [2], in assay [3], in assay [4], in assay [5], in assay [6] and in assay [7] was “inactive” throughout. The viability change in assay [7] was 4.46%.

With `O=C(O)CCC(=O)N1CCCC1C(=O)O` (stereo not given), in assay [1], the compound was classed as inactive. Besides, the Potency entry in assay [2], in assay [3], in assay [4], in assay [5], in assay [6] and in assay [7] was “inactive” in each case. In addition, the viability change in assay [7] was -2.91%.

`Cn1cc(C(F)(F)F)nc1-c1ccc(OCC(O)CNCCOc2ccc(O)c(C(N)=O)c2)cc1` (stereo not given): the compound was classed as inactive in assay [1]. Moreover, the Potency result in assay [2], in assay [3], in assay [4], in assay [5], in assay [6] and in assay [7] was “inactive” in each case. Moreover, the activation in assay [8] is 1.5% (inactive). In assay [7], the viability change was 6.58%.

On to `c1ccc(CN2CCC3(CCCc4ccccc43)CC2)cc1`, for which, in assay [1], the outcome was inactive. Moreover, the Potency result in assay [2], in assay [3], in assay [4], in assay [5] and in assay [7] was “inactive” each time. The activation in assay [8] is -8.25% (inactive). Besides, in assay [7], the viability change was -10.2%.

As for `CCCC[C@@]1(C2CCCC2)Cc2cc(OCC(=O)O)c(Cl)c(Cl)c2C1=O`, the call in assay [1] was inactive. In addition, the Potency entry in assay [2], in assay [3], in assay [4], in assay [5], in assay [6] and in assay [7] was “inactive” throughout. The viability change in assay [7] is -6.32%.

Take `CNc1cc(NS(=O)(=O)c2ccc(N)cc2)nc(NC)n1`: in assay [1], the compound was classed as inactive. In addition, the Potency entry in assay [2], in assay [3], in assay [4], in assay [5] and in assay [7] was “inactive” in each case. Moreover, in assay [8], the activation was 0.25% (inactive). In addition, in assay [7], the viability change worked out at 6.74%.

On to `Nc1ccc(CCNc2ncnc3c2ncn3C2OC(CO)C(O)C2O)cc1` (stereo not given), for which, in assay [1], the compound was called inactive. For the same compound, the Potency result in assay [2], in assay [3], in assay [4], in assay [6] and in assay [7] was “inactive” throughout. Further, the activation in assay [8] is 1.06% (inactive). Besides, the viability change in assay [7] is 5.22%.

On to `N#C/C(=C\c1ccc(O)c(O)c1)C(=O)NCCc1ccccc1`, for which the result in assay [1] was inactive. Besides, the Potency result in assay [2], in assay [3], in assay [4], in assay [6] and in assay [7] was “inactive” in each case. Further, in assay [8], the activation was 0.438% (inactive). For the same compound, the viability change in assay [7] is -10.3%.

Turning to `Nc1ccc(-c2ccc3ccccc3n2)cc1`, the compound was classed as inactive in assay [1]. Further, the Potency entry in assay [2], in assay [3], in assay [4] and in assay [7] was “inactive” throughout. Besides, the Potency in assay [5] is 2.59 µM (active). Moreover, the activation in assay [8] is 4% (inactive). Besides, in assay [7], the viability change was -6.75%.

For `COc1cc(CC(=O)O)ccc1O`, the compound was classed as inactive in assay [1]. Also, the Potency entry in assay [2], in assay [3], in assay [4], in assay [5] and in assay [7] was “inactive” in each case. Further, the viability change in assay [7] is 3.47%.

Consider `Fc1ccc(CN(C2=NCCN2)c2c(Cl)cccc2Cl)cc1`, for which the compound was called inactive in assay [1]. Also, the Potency entry in assay [2], in assay [3], in assay [4], in assay [5] and in assay [7] was “inactive” each time. Further, the activation in assay [8] is 1.31% (inactive). Further, in assay [7], the viability change is -18.2%.

As for `CC(/C=C/c1cccc(Oc2ccc(F)cc2)c1)N(O)C(N)=O` (stereo not given), in assay [1], the result was inactive. Also, the Potency entry in assay [2], in assay [3], in assay [4] and in assay [7] was “inactive” in each case. Also, in assay [8], the activation is 1% (inactive). Further, the viability change in assay [7] was 3.6%.
